Experiment [1] is described as follows: Primary qHTS for small molecule stabilizers of the endoplasmic reticulum resident proteome: Secreted ER Calcium Modulated Protein (SERCaMP) assay (AID 1508630). The method in brief:
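GLuc-SERCaMP-expressing SH-SY5Y cells, pretreated 16 h with compound, are challenged with thapsigargin to empty ER calcium stores; after 4 h, coelenterazine is added directly to the medium and luminescence is imaged.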
For orientation: In qHTS, concentration-response curves come from the screen itself.

The nature of experiment [2]: Confirmatory screen NINDS Rhodamine qHTS for Zika virus inhibitors (AID 1347161).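 Also: purified Zika NS2B-NS3 protease with linked NS2B cofactor domain and Rhodamine110 peptide substrate; series mostly up to about 110 µM; nearly all actives have a fitted effect of over 60% in size.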 The method in brief: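 Percent inhibition, normalized to uninhibited and enzyme-free controls, is fitted to a 4-parameter Hill equation. Fluorescence change comes from a 15-min cleavage of 1.5 microM bis-peptide Rhodamine110 substrate by 25 nM linked NS2B-NS3 at room temperature.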
Experiment [3] in a line: Tertiary RLuc qRT-PCR qHTS assay for Zika virus inhibitors (AID 1347169). Also: top concentration of the series differs between compounds; nearly all actives have a fitted effect of over 55% in size. The method in brief: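 Vero cells (1,000 per well) plated overnight at 37 degrees C, treated with compound in DMSO, then infected with recombinant ZIKV-RLuc (Cambodian) at MOI 1-2 for 48-72 hrs. Live-cell Renilla luciferase substrate added; luminescence read after 1-1.5 hrs.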
Background: Real-time PCR tracks product formation cycle by cycle.

Inconclusive results are not listed. Where a call stands in place of a potency, no number is given. A number with no mark means an inactive call. The source made the active and inactive calls. Calls follow the shape of the dose curve; as a rule, active = well fitted inhibition curve with a large enough effect; inconclusive = small, poorly fitted or top-dose-only effect; inactive = no such curve, though single readings can be large or run the other way.

Regarding `O=c1ccn([C@@H]2O[C@H](COP(=O)(O)OP(=O)(O)OP(=O)(O)O)[C@@H](O)[C@H]2O)c(=O)[nH]1`, the Potency entry in experiment [1] is “inactive”.
As to `O=C(COc1ccccc1)Nc1ccc(C(=O)OCc2cc(=O)n3nc(C4CC4)sc3n2)cc1`, the Potency entry in experiment [2] and in experiment [3] was “inactive” throughout.
For `CC/C=C\C/C=C\C/C=C\CCCCCCCCCCCC(=O)O`, the activity change, negative = inhibition in experiment [1] was 10.3% [at 3.88 µM].

These data come from PubChem BioAssay (NCATS).
